{"source": "PubChem BioAssay"}
{"assay": "caspase-8 TRAIL sensitization, hit retest, confirmation, cell-based, NB7+caspase-8, with/without TRAIL, luminescence panel (AID 651596)", "conditions": "NB7 neuroblastoma + caspase-8, without TRAIL, luminescence viability, without TRAIL, mean of runs, at 10 µM", "units": {"activity": "%"}}
{"smiles": "Fc1ccc(-c2nnc(NC3=NCCCCC3)o2)cc1", "activity": 77.7}
{"smiles": "COCCn1c(C)cc(C(=O)CSc2nnc(C)s2)c1C", "activity": 49}
{"smiles": "CC(=O)Nc1ccc(NC(=O)c2nc(S(=O)(=O)Cc3cccc(C)c3)ncc2Cl)cc1", "activity": 99.4}
{"smiles": "C=C1CC(COc2ccc3c(C)c(Cl)c(=O)oc3c2)(c2ccccc2)OC1=O", "note": "(stereo unspecified)", "activity": 99}
{"smiles": "Cc1ccc(-c2nc(-c3ccccn3)no2)cc1", "activity": 96.3}
{"smiles": "CS(=O)(=O)Nc1cccc(NC(=O)C2Cc3c(-c4cccc(F)c4)ccnc3O2)c1", "note": "(stereo unspecified)", "activity": 73.2}
{"smiles": "COc1ccc(-c2nc(-c3ccccn3)no2)cc1", "activity": 95.7}
{"smiles": "C(=Cc1cnc2ccccc2n1)c1ccc2c(c1)OCO2", "activity": 92.6}
{"smiles": "Cc1csc(NC(=O)c2cn3ccccc3n2)n1", "activity": 89.8}
{"smiles": "CCOC(=O)Cc1csc(NC(=S)NC(=O)c2ccc(Cl)cc2)n1", "activity": 63.8}
{"smiles": "CC(=O)CSc1ccc(-c2nc3cc(C)c(C)cc3[nH]2)cn1", "activity": 88.5}
{"smiles": "CCCCCCCNC(=O)C1(CC2CC(c3cccc(Br)c3)=NO2)CCNCC1", "note": "(stereo unspecified)", "activity": 98.4}
{"smiles": "COc1cc(SC)ccc1C(=O)Nc1nc2ccccc2[nH]1", "activity": 99}
{"smiles": "CN(C)c1ccc(Nc2nc(N)c3ccccc3n2)cc1", "activity": 95.8}
{"smiles": "CC1CCN(c2ccc(-c3cccc(NC(=O)C(F)(F)F)c3)nn2)CC1", "activity": 97.7}
{"smiles": "CCCn1c(C)cc(C(=O)CN2C(=O)c3ccccc3S2(=O)=O)c1C", "activity": 62.3}
